From PubChem BioAssay
This is a sample that favours compounds with a hit; in the whole collection about 2.4% have one here.
ATXN viability: reduces viability in counter-screen for ATXN expression inhibitors; Potency, µM (highest dose often 56.7 µM), most hits filed as cytotoxic; S2 cells (HEK-293 line with an ATXN2-luciferase reporter) viability, CellTiter-Fluor protease fluorescence, 24 h; actives 0.49% (n = 400,000); further: nearly all actives have a fitted effect of over 40% in size
Apoferritin bind: binds horse apoferritin like a general anesthetic | apoferritin/1-aminoanthracene competitive binding, fluorescence | Potency, µM (doses to about 77.5 µM), inactives show top-dose activity change, negative = displacement, usual class: inhibitors | actives 0.074% (n = 350,000); further: on the % scale 0 is the no-effect control and ±100 the full control effect; nearly all actives have a fitted effect of over 20% in size
Target sequence (P02791 2-175 limits assumed): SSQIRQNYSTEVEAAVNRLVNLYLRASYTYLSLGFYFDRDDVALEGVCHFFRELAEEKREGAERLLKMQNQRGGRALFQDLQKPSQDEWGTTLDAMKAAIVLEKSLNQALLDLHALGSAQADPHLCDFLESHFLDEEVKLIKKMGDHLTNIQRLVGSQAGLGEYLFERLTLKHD
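Probe: 1-aminoanthracene (50% saturated, PBS). Protein: horse-spleen apoferritin, 10 uM. Incubation: 10 min, room temperature. Detection: 380 nm excitation, 535 nm emission. Analysis: normalized response, four-parameter Hill.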
HepG2 tox: kills HepG2 cells in TGF-b inhibitor counter-screen | Potency, µM (doses to about 46.1 µM), for inactives: top-dose activity change, negative = cytotoxicity, hits mostly cytotoxic | actives 0.76% (n = 410,000) | HepG2 CAGA-GFP viability, ATP luminescence, 18 h
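HepG2 CAGA-GFP cells (1000/well, DMEM with 1% FBS) received compound, then TGF-beta at 500 pg/mL final, and were incubated 18 hours at 37 degrees C. Viability was read by CellTiter-Glo luminescence. Media-only wells were set as complete cell-killing and DMSO as no toxicity.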
ATXN2 expr inh: ATXN2 expression inhibition; HEK-293 ATXN2-luciferase reporter, luminescence, 24 h; Potency, µM (top dose mostly 57 µM), for the others: at the highest dose activity change, negative = inhibition, usual class: inhibitors; actives 0.72% (n = 360,000); AID 1745845; further: on the % scale 0 is the no-effect control and ±100 the full control effect; nearly all actives have a fitted effect of over 55% in size
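ATXN2-luciferase reporter cells (luciferase flanked by upstream and downstream ATXN2 gene portions) were treated 24 h at 37 °C with compounds at up to 57 uM. SteadyGlo luminescence gave expression; GF-AFC fluorescence gave viability.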
TGFb SMAD3 inh: blocks TGF-b signaling; HepG2 CAGA-GFP TGF-b/SMAD3 reporter, GFP fluorescence, 18 h; TGF-beta stimulated, 500 pg/mL final; Potency, µM (highest dose often 46.1 µM), inactives show at the highest dose activity, negative = inhibition, hits mostly inhibitors; actives 1.2% (n = 410,000); AID 588855; further: on the % scale 0 is the no-effect control and ±100 the full control effect; nearly all actives have a fitted effect of over 65% in size
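Smad-responsive CAGA-GFP expression was quantified in HEPG2 cells exposed to compounds and 500 pg/mL final TGF-beta for 18 h at 37 degrees C; unstimulated wells defined full inhibition.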
Active calls of the source: *; i = inactive; u = inconclusive; x = no result shown; ! = repeats disagree; [ ] = remark or other dose. The call rests on the fitted dose curve; in most records, active means well fitted curve in the direction sought with a large enough effect; inconclusive means small, poorly fitted or top-dose-only effect, or another doubt; inactive means no such curve, though single readings can be large; an effect the other way counts as inactive or inconclusive. Potency means the concentration at half of the fitted maximal effect.

SMILES | ATXN viability | Apoferritin bind | HepG2 tox | ATXN2 expr inh | TGFb SMAD3 inh
CC(=NNC(=S)N1CC2CCC(CC2)C1)c1ccncn1 | u | x | -40.1% | 0.316µM* | u
O=C(O)CCCCCN1C(=O)/C(=C/c2cn(-c3ccccc3)nc2-c2cccs2)SC1=S | u | x | -8.7% | -29.7% | -0.9%
CO[C@@H]1COC(=O)C/C=C\[C@H](C)COC(=O)[C@H](C)NC(=O)C/C=C\[C@H]1C | x | 9.9%[15.3 µM] | x | x | x
CCCCCCn1c(=O)n2n(c1=O)[C@@H]1CN(S(=O)(=O)c3ccc(C)cc3)C[C@]1(O)[C@@H](OC(=O)NC1CC1)C2 | i | x | 2.9% | 5.5% | -1.0%
CC[C@@H](C)[C@H](CNC)NC[C@@H](Cc1cccc2ccccc12)NCCc1cccc(C(F)(F)F)c1 | 35.5µM* | u | -110.2% | -22.3% | u
CC1=NNC(=O)/C1=C\c1cn(-c2ccccc2)nc1-c1cccs1 | 3.16µM* | -23.9% | 7.94µM* | x | 5.62µM*
COc1ccc(CCC(=O)NCCc2csc(-c3ccc(F)cc3)n2)cc1 | x | -1.5% | -38.2% | x | 8.91µM*
COc1ccccc1NC(=O)CSc1nnnn1-c1ccc2c(c1)OCO2 | i | -11.7% | 11.2µM* | -25.5% | -11.9%
COC/C=C/C1=CC2=CC(=O)C(C)(OC(=O)c3cnc4ccccc4n3)C(=O)C2=CN1Cc1ccccc1 (stereo not drawn) | x | -7.2% | -17.4% | u | 11.2µM*
O=c1c2ccccc2nc(N2CCN(c3cccc(Cl)c3)CC2)n1-c1ccccc1 | x | -6.3% | -47.3% | x | 7.08µM*
OC(c1ccccc1)(c1nc(-c2ccc(Cl)cc2)cs1)C(F)(F)F (stereo not drawn) | u | x | 15.8µM* | -1.8% | u
Cc1c(C(=O)N/N=C/c2ccc(Cl)cc2)[nH]c2ccc(Cl)cc12 | u | -7.6% | 10µM* | x | 2µM*
COC(=O)c1c(NC(=O)C(Cl)Cl)sc2c1C(C(=O)OC)CC2 (stereo not drawn) | i | 1.5% | -72.3% | x | 11.2µM*
CCOC(=O)c1c(NC(=O)c2cccs2)sc2c1CC(C)(C)OC2 | i | -8.5% | 0.1µM* | -11.1% | -21.9%
CCCN(CCC)c1ccc(/C=C/c2sc3ccccc3[n+]2CCCCI)cc1 | x | x | 14.1µM* | x | 6.31µM*
Cc1ccc(C(=O)N/N=C\c2cccnc2)s1 | i | -14.4% | -4.0% | 11.7% | 14.5%
COC(=O)C1=C(C)NC(C)=C(C(=O)OCC(C)C)C1c1ccccc1[N+](=O)[O-] (stereo not drawn) | u | x | -45.1% | u | 17.8µM*
COc1cc(CNC(=O)CCCCC=CC(C)C)ccc1O | x | x | x | 7.1% | x
CC1=Nc2cc(C(=O)O)ccc2Sc2ccc(C)cc21 | i | -5.0% | 5.4% | 11.0%[11.3 µM] | 0.1%
CC1CCN(Cc2nnnn2CCCC(=O)N(C)C2CCOC2)CC1 (stereo not drawn) | i | -1.8% | 2.9% | -1.4% | -0.4%
C=CC[n+]1c(/C=C2\C=Cc3cc(C)ccc3N2CC)ccc2ccccc21 | 7.94µM* | u | 14.1µM* | x | 3.98µM*
COc1cc(OC)c(NC(=O)NCc2cccn2Cc2ccccc2)cc1Cl | u | 25.9% | -0.5% | u | 8.91µM*
CN(CCc1ccccc1)C(=O)c1[nH]c(C(F)(F)F)nc1-c1ccccc1 | i | x | 0.1% | 2.2% | -27.6%
O=C(/C=C/c1ccccc1Cl)c1cccnc1 | i | u | 11.2µM* | 5.3% | u
C/C=C/C/C=C/CCC(=O)[C@H]1O[C@H]1C(N)=O | x | -22.4% | x | x | x
SMILES | ATXN viability | Apoferritin bind | HepG2 tox | ATXN2 expr inh | TGFb SMAD3 inh
COc1cccc(CNC(=O)c2c(OC)cc(=O)n3c2CCN(C(=O)c2ccc(C)nc2)CC3)c1 | i | x | x | x | x
COc1ccc(N2C(=O)C(CC(=O)Nc3ccc(F)cc3)N(CCC3=CCCCC3)C2=O)cc1 (stereo not drawn) | i | -2.5% | -28.4% | -17.7% | -26.9%
CCc1ccc(CN(Cc2cn[nH]c2-c2ccc(OC)cc2)C(=O)Nc2ccc(C)c(F)c2)cc1 | x | -21.8% | -42.6% | x | 10µM*
COc1ccc(CC(=O)Nc2sc3c(c2C(=O)Nc2cccc(Cl)c2)CCCCC3)cc1 | x | 5.3% | 17.8µM* | u | u
CCCCCCCCCCS(=O)(=O)N/N=C/c1ccc(O)cc1 | i | 15.8µM* | -94.2% | -30.6% | 12.6µM*
COc1ccc(/C=C/c2cc[n+](C)c3ccccc23)cc1OC | x | x | -8.3% | x | 34.1%
CCc1nc2cc(C(=O)N(C)CC3CCCN(C)C3)cc(NC(=O)c3ccccc3OC)c2n1C (stereo not drawn) | i | x | x | x | x
Oc1[nH]c2ccccc2c1N=NC(=S)N1CCOCC1 | 3.16µM* | 6.6% | 3.16µM* | x | 7.08µM*
O=C(N/N=C/c1ccc(C(F)(F)F)cc1)c1ccc(O)cc1 | i | 4.0% | -20.0% | 4.3% | -19.1%
CCOc1ccccc1NC(=O)C1CCCN1S(=O)(=O)c1ccc2nc(-c3ccccc3)[nH]c2c1 (stereo not drawn) | x | -2.6% | -27.5% | x | 11.2µM*
CCN1CCS/C1=C/C=C/C1=[N+](CC)CCS1 | i | -15.3% | -12.1% | u | -3.3%
COc1cc(OC)c2cc(C(=O)N/N=C/c3cccc(OC)c3O)[nH]c2c1 | u | -10.4% | -21.7% | 3.16µM* | u
Cc1ccn2cc(-c3ccc(O)c(O)c3)nc2c1 | u | 47.0% | -65.9% | x | 11.2µM*
Cc1[nH]c2ccccc2c1C(=O)C(C)Sc1nc2ccccc2c(=O)n1Cc1cccnc1 (stereo not drawn) | x | x | -1.6% | x | 9.3%
Cc1noc(C)c1C(=O)N1CCC1(C)C(=O)NS(=O)(=O)Cc1cccc(Cl)c1 (stereo not drawn) | i | x | 1.5% | -2.6% | 4.1%
Cc1c(Cl)cccc1NC(=S)N(Cc1cccnc1)Cc1ccccc1Cl | i | -8.2% | -0.9% | -13.0% | 5.0%
CCc1ccc(C2c3[nH]c4ccccc4c3CCN2C(=O)CNC(N)=O)cc1 (stereo not drawn) | i | -11.9% | -9.3% | -9.9% | -19.5%
Cc1cccc(NC(=O)CNC(=O)c2cccc(-n3cccc3)c2)c1C | i | x | -0.2% | -4.0% | -11.4%
CCN(CC)C(=O)[C@H]1C[C@H](CC(=O)NCc2ccc(OC)c(OC)c2)C(=O)N2CCc3c([nH]c4ccc(Cl)cc34)[C@]12C | u | x | -7.8% | -12.0% | u
Cc1ccc(-c2ccc(=O)n(CC(=O)N3CCN(c4cccc(C)c4)C(C)C3)n2)cc1 (stereo not drawn) | i | 25.1µM* | -33.2% | -24.1% | u
O=S(=O)(c1cccc(Cl)c1)n1c(/C=C/c2ccccc2Cl)nc2ccccc21 | x | 58.3% | 10µM* | x | u
CCCCOCCCNC(=O)C[C@@H]1C[C@@]2(C(=O)OCC)CCCC=C2N(Cc2cccc3ccccc23)C1=O | 35.5µM* | x | x | u | x
